# According to PubChem BioAssay:
# Active and inactive are the calls of the source.
# Assays:
# [1] = E. coli DRC41 culture turbidity changes, primary screen, E. coli filamentation inducer project, strain DRC41, OD650, 48 h (AID 1152);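 note: E. coli MC1000 strain DRC41 lacking acrAB efflux pump and sulA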; conditions: E. coli DRC41 (acrAB sulA), higher = more signal, called active from +8 up or from −8 down
# [2] = small-molecule binders of probe aLefty1, primary screen, biochemical, small-molecule microarray, 635/667 nm fluorescence (AID 1153); conditions: higher = more signal;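 note: score merges spot fluorescence with signal-to-noise ratio from the scanned slide images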
# [3] = PSAC antagonists in infected red cells, primary screen, cell-based, P. falciparum Indochina, OD700, 1 h (AID 1154); conditions: P. falciparum Indochina infected RBC osmotic lysis, higher = more signal, called active from +8 up or from −8 down
# [4] = PSAC antagonists in infected red cells, primary screen, cell-based, P. falciparum Indochina, OD700, 2 h (AID 1155);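 note: lysis reports solute entry through the parasite surface anion channel PSAC; channel blockers reduce lysis of infected cells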; conditions: P. falciparum Indochina infected erythrocytes, osmotic lysis OD700; higher = more signal, called active from +8 up or from −8 down
# [5] = osmotic lysis modulators in infected erythrocytes, primary screen, PSAC antagonist project, cell-based, P. falciparum Indochina, OD700, 3 h (AID 1156); conditions: higher = more signal, called active from +8 up or from −8 down
# [6] = PSAC antagonists in infected red cells, primary screen, cell-based, P. falciparum Indochina, OD700, 18 h (AID 1157); conditions: P. falciparum Indochina infected erythrocytes, osmotic lysis OD700, 18 h; higher = more signal, called active from +8 up or from −8 down
# [7] = modulators of S6 phosphorylation in cells, primary screen, cell-based, A549, cytoblot, luminescence, serum-stimulated (AID 1158); conditions: A549 phospho-S6 cytoblot, 5 h, higher = more signal;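 note: serum-stimulated A549 lung adenocarcinoma cells; signal is phosphorylated S6 detected by cytoblot immunostaining with HRP secondary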
# [8] = target: NADPH oxidase 2 (Homo sapiens) (UniProt P04839); assay: NOX2-dependent H2O2 signal modulators, primary screen, NOX inhibitor project, cell-based, HEK293-NOX2, PMA-stimulated, Amplex Red fluorescence (AID 1159); conditions: 45 min, higher = more signal, called active from +8 up or from −8 down; note: test concentration not given here
# [9] = target: NADPH oxidase 4 (Homo sapiens) (UniProt Q9NPH5); assay: NOX4-dependent H2O2 signal modulators, primary screen, NOX inhibitor project, cell-based, HEK293-NOX4, tetracycline-induced, Amplex Red fluorescence (AID 1160); conditions: 45 min, higher = more signal, called active from +8 up or from −8 down
# [10] = target: NADPH oxidase 5 (Homo sapiens) (UniProt Q96PH1); assay: NOX5-dependent H2O2 signal modulators, primary screen, NOX inhibitor project, cell-based, HEK293-NOX5, Amplex Red fluorescence (AID 1161); conditions: HEK293-NOX5, ionomycin, 45 min, higher = more signal
# Sequence of NADPH oxidase 5 (Homo sapiens) (Q96PH1 whole entry, looked up): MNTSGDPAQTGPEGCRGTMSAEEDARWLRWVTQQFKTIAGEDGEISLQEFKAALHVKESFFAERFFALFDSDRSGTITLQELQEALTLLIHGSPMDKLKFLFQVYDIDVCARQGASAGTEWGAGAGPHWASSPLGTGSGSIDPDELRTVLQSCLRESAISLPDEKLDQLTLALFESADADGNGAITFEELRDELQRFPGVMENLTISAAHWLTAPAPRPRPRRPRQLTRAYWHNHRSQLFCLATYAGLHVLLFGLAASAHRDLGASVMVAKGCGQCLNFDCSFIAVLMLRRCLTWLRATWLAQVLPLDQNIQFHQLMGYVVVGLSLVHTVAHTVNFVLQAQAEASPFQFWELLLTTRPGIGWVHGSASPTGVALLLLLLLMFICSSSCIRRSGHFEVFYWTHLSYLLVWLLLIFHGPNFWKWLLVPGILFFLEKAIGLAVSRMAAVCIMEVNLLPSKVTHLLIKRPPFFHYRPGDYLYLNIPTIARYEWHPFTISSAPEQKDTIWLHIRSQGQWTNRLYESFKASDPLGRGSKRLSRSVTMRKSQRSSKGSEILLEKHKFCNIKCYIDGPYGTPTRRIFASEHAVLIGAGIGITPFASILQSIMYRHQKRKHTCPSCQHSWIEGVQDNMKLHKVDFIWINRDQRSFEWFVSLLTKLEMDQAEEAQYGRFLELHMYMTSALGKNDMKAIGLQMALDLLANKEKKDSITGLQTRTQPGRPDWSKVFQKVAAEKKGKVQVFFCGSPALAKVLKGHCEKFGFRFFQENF
# Sequence of NADPH oxidase 4 (Homo sapiens) (Q9NPH5 whole entry, looked up): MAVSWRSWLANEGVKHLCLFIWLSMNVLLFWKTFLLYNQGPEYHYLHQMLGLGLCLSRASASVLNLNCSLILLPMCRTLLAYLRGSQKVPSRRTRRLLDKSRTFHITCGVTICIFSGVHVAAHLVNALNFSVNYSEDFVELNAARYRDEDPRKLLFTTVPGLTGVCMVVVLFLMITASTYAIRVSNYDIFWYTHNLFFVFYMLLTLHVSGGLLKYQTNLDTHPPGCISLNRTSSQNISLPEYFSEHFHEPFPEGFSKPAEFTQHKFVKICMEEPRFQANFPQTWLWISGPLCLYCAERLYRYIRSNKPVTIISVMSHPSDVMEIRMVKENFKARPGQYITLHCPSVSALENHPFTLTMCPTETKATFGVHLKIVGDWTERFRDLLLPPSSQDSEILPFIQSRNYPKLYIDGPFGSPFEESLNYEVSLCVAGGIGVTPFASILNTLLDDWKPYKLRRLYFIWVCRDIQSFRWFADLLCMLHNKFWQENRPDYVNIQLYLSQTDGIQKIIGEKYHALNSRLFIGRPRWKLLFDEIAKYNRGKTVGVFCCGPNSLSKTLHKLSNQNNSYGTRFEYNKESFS
# Sequence of NADPH oxidase 2 (Homo sapiens) (P04839 whole entry, looked up): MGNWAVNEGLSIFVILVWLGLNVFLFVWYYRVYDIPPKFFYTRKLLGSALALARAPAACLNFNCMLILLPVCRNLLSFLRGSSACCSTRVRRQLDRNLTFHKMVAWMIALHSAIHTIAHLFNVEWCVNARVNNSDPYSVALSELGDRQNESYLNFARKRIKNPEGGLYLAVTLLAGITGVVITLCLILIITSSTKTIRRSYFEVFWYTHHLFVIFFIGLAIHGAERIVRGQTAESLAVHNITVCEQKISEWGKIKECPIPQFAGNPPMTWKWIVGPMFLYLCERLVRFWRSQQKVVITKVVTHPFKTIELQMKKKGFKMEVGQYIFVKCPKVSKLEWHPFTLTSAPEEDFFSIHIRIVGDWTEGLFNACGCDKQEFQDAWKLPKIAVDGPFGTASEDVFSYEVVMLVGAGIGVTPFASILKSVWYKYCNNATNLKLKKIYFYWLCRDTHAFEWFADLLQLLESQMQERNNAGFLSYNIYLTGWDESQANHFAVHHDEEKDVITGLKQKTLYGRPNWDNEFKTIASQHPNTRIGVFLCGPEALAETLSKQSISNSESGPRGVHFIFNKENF
Structure (SMILES),z-score [1],composite z-score [2],z-score [3],z-score [4],z-score [5],z-score [6],z-score [7],z-score [8],z-score [9],z-score [10]
CC=CC(O)C1C=CC2C(=O)N(c3ccccc3)C(=O)C2N1Nc1ccc(C(C)C)cc1 (stereo not given),-1.63 (inactive),0.424,20.2 (active),7.4 (inactive),1.39 (inactive),1.68 (inactive),-0.521,-0.68 (inactive),-3.67 (inactive),-4.2
O=C1O[C@@H](c2ccccc2)[C@@H](c2ccccc2)N2[C@@H](c3ccc(OCCO)cc3)[C@]3(C(=O)Nc4ccccc43)[C@@H](C(=O)Nc3nc4ccccc4s3)[C@H]12,0.515 (inactive),0.919,5.55 (inactive),2.55 (inactive),1.37 (inactive),2.01 (inactive),0.298,1.68 (inactive),1.24 (inactive),1.63
C=CCC(OC(C)=O)[C@@H]1[C@@H](N(Cc2cccc3ccccc23)C(=O)c2ccc(C)cc2)c2cc(OCCCO)ccc2N1C(=O)Cc1ccc(OC)cc1 (stereo not given in full),2.7 (inactive),-0.0482,0.786 (inactive),-0.438 (inactive),-0.632 (inactive),-0.669 (inactive),1.95,-0.993 (inactive),0.727 (inactive),0.687
COC(=O)C1=CC(CCCO)=CC(C2CC2)N(Cc2sc3ccccc3c2Cl)C=C1C(=O)OC (stereo not given),-0.899 (inactive),0.335,10.6 (active),2.09 (inactive),0.901 (inactive),1.23 (inactive),-0.18,-0.986 (inactive),-1.76 (inactive),0.19
C=C(COC)C(=O)CC[C@@H](OC(=O)c1cccnc1)c1ccc(CO)o1,0.272 (inactive),-0.0536,1.47 (inactive),0.145 (inactive),0.0755 (inactive),0.038 (inactive),-0.0125,1.59 (inactive),0.304 (inactive),0.21
O=C1OCCC=C[C@H]2OC34C=CCN(c5ccc6ccccc6c5)C(=O)[C@H]3N(CCCCCO)C(=O)[C@@H]4C12 (stereo not given in full),1.3 (inactive),0.831,3.56 (inactive),0.526 (inactive),2 (inactive),0.599 (inactive),-0.37,1.95 (inactive),0.913 (inactive),2.57
CC(C)=CCCC(C)=CC(O)C1C=CC2C(=O)N(c3ccccc3)C(=O)C2N1Nc1ccccc1 (stereo not given),-1.8 (inactive),0.805,1.37 (inactive),1.4 (inactive),1.09 (inactive),1.27 (inactive),-1.29,-1.26 (inactive),-4.03 (inactive),-2.54
CCN(CC)c1ccc(N2CC=CC34O[C@@H]5/C=C\CCCOC(=O)C5[C@H]3C(=O)N(C(CO)C(C)C)[C@@H]4C2=O)cc1 (stereo not given in full),-0.522 (inactive),-0.137,1.38 (inactive),0.486 (inactive),0.883 (inactive),0.648 (inactive),-0.713,0.0116 (inactive),0.337 (inactive),0.492
CS(=O)(=O)CCOC(=O)C1=CC(c2ccc(CO)cc2)=CC(C2CC2)N(Cc2cc3c(cc2Br)OCO3)C=C1C(=O)OCCS(C)(=O)=O (stereo not given),-1.9 (inactive),0.199,17.2 (active),3.22 (inactive),0.904 (inactive),1.29 (inactive),0.376,-1.77 (inactive),-0.749 (inactive),-2.03
C=CCOC(=O)[C@@H]1[C@H]2C(=O)O[C@H](c3ccccc3)[C@H](c3ccccc3)N2[C@H](c2ccc(OCCOC(=O)[C@@H]3C[C@@H]4C(=O)N[C@@H](Cc5ccccc5)C(=O)N4[C@@H]3c3cccc(OCCO)c3)cc2)[C@@]12C(=O)Nc1ccc(I)cc12,0.264 (inactive),0.706,9.36 (active),2.8 (inactive),2.09 (inactive),1.31 (inactive),-0.479,1.03 (inactive),-1.02 (inactive),0.727
COc1ccc(C(O)C2C=CC3C(=O)N(c4ccccc4)C(=O)C3N2Nc2ccc([N+](=O)[O-])cc2)cc1OCc1ccccc1 (stereo not given),-1.64 (inactive),1.55,14.2 (active),2.71 (inactive),0.107 (inactive),0.926 (inactive),-0.881,0.151 (inactive),-0.18 (inactive),-1.29
Cc1ccc(F)cc1S(=O)(=O)N[C@@H]1CCN(Cc2ccc(-c3ccccc3)cc2)C1,-19.4 (active),0.121,13 (active),2.34 (inactive),0.349 (inactive),1.41 (inactive),-0.275,0.335 (inactive),-1.62 (inactive),-1.57
[N-]=[N+]=NCc1ccccc1C[C@]1(C(=O)O)N=C(c2ccc(OCCCO)cc2)O[C@H]1c1ccccc1CN=[N+]=[N-],-0.813 (inactive),0.222,21.5 (active),3.96 (inactive),0.649 (inactive),0.321 (inactive),-0.591,-0.331 (inactive),1.11 (inactive),2.29
O=C1C[C@@](C(=O)NC2CC2)(c2ccc([N+](=O)[O-])cc2)[C@@H](c2ccc(CO)cc2)N1CC12CC3CC(CC(C3)C1)C2,0.904 (inactive),0.0861,2.28 (inactive),-0.135 (inactive),0.678 (inactive),-0.83 (inactive),0.392,0.987 (inactive),-2.19 (inactive),-2.35
C=CCC(OC(C)=O)[C@@H]1[C@@H](N(Cc2ccc(-c3cccc(C(F)(F)F)c3)o2)C(=O)c2ccc(C)cc2)c2cc(OCCCO)ccc2N1C(=O)c1ccc(-c2ccccc2)cc1 (stereo not given in full),1.35 (inactive),-0.0464,1.93 (inactive),0.705 (inactive),-0.0802 (inactive),-0.0352 (inactive),-0.047,-3.28 (inactive),0.822 (inactive),2.25
COCCOC(=O)N1C(=O)[C@@]2(c3cc(C#CCC(C(=O)OC)C(=O)OC)ccc31)[C@H](C(=O)N1CCCCCCC1)[C@H]1C(=O)O[C@H](c3ccccc3)[C@H](c3ccccc3)N1[C@@H]2c1ccc(OCCO)cc1,0.917 (inactive),2.5,17.1 (active),4.27 (inactive),0.791 (inactive),1.14 (inactive),-0.0447,0.327 (inactive),0.43 (inactive),0.547
CCCCC(O)C1C=CC2C(=O)N(C3CCCCC3)C(=O)C2N1Nc1ccc(OC)cc1 (stereo not given),-0.436 (inactive),0.366,3 (inactive),1.24 (inactive),0.517 (inactive),0.684 (inactive),-0.62,-0.937 (inactive),-2.06 (inactive),-1.43
O=C1O[C@H](c2ccccc2)[C@H](c2ccccc2)N2[C@H]1[C@@H](C(=O)O)[C@]1(C(=O)Nc3ccc(C#CC4(O)CCCCCC4)cc31)[C@H]2c1ccc(OCCO)cc1,-1.21 (inactive),-0.031,1.14 (inactive),-0.795 (inactive),-9.96 (active),-0.71 (inactive),-0.424,2.71 (inactive),-0.335 (inactive),1.25
Cc1ccc(S[C@]2(C(=O)NCc3ccccc3)CC(=O)N(Cc3ccccc3)[C@@H]2c2ccc(CO)cc2)cc1,-1.24 (inactive),-0.188,1.27 (inactive),0.115 (inactive),-0.376 (inactive),-0.234 (inactive),0.0768,-1.51 (inactive),0.494 (inactive),-0.189
O=C1O[C@@H](c2ccccc2)[C@@H](c2ccccc2)N2[C@@H](c3ccc(O)cc3)[C@]3(C(=O)Nc4ccc(C#CC5=CCCCC5)cc43)[C@@H](C(=O)O)[C@H]12,4.17 (inactive),0.112,-2.7 (inactive),-2.38 (inactive),-9.62 (active),-3.16 (inactive),3.05,0.896 (inactive),-2.76 (inactive),-1.01
[N-]=[N+]=NCc1ccccc1[C@H]1OC(c2ccc(OCCCO)cc2)=N[C@@]1(CCS(=O)(=O)c1ccccc1)C(=O)N1CCOCC1,-0.0978 (inactive),1.08,24.4 (active),9.51 (active),1.76 (inactive),0.885 (inactive),-0.362,1.24 (inactive),2.19 (inactive),1.98
CC(C)N1C(=O)C[C@@](C(=O)NCc2ccccc2)(c2ccc([N+](=O)[O-])cc2)[C@H]1c1ccc(CO)cc1,1.05 (inactive),-0.409,1.58 (inactive),-0.273 (inactive),1.03 (inactive),0.449 (inactive),-0.081,-0.85 (inactive),-0.235 (inactive),-1.72
